Assay results: ChEMBL document CHEMBL3988442, “University of Dundee, Small-Polar-MMV Screening Library” (2021)
The campaign covered roughly 48,000 compounds. About 13,000 (27%) showed an effect of 50% or more. The list shows a part of the results.

The compounds below were run on Wolbachia pipientis (assay: Anti-Wolbachia Cell-Based Screen). Details: 5 µM.
Format: functional
Design: scale not given: in the data most compounds retested in dose-response had high values

Structure (SMILES)	Percent Effect [%]
CC(C)CNC1(Cc2cc(-c3ccccc3)on2)COC1	-15.39
Cc1ncc(-c2nc3cc(S(=O)(=O)N4CCCC4)ccc3n2C)cn1	-2.365
FC(F)(F)c1ccc2nc([C@H]3CCN(C4CCC4)C3)[nH]c2c1	0.6058
CCn1c(CN(C)C)nnc1C1CCN(Cc2ccccc2)CC1	3.823
O=C(O)C(F)(F)F.O=C1CC[C@]2(CC[C@@H](NC3CCOC3)CC2)N1Cc1ccccc1 (some centres undefined)	-11.81
O=C(N1CCCO1)[C@@]12CCO[C@@H]1CCN(Cc1cccs1)C2.O=C(O)C(F)(F)F	96.37
CCN1CC2(CC1=O)CN(Cc1cccs1)CCN(C(=O)C(C)C)C2 (centres undefined)	9.795
c1cc(CN2CCOC[C@H]2c2nc(-c3ccncc3)c[nH]2)ccn1	-7.2
Cc1noc(C2CN(S(C)(=O)=O)Cc3ccnn3C2)n1 (centres undefined)	-9.743
NC1(C(=O)NCC2CCCN(Cc3ccccc3F)C2)CCCC1 (centres undefined)	-12.52
CC1CCN(c2cc(CCC3CCCN3)ncn2)CC1.Cl (centres undefined)	81.62
CCn1nc(C)c(CNC(=O)c2cn(CC3CCCO3)nn2)c1C (centres undefined)	113.5
Cn1cc(-c2nc(CN3CCn4c(nnc4C4CC4)C3)cs2)cn1	-10.47
COc1c(CNCC(O)c2ccccc2F)c(C(C)C)nn1C (centres undefined)	91.26
CCc1nc(CN(C)C2CCN(Cc3nnc(C4CCC4)o3)C2)no1 (centres undefined)	110.6
CCCN1CCN(C(=O)c2cccnc2)CC1	10.45
Cc1cc(CNS(C)(=O)=O)ccc1N(C)C	110.2
O=C(O)C(c1ccc2c(c1)OCCO2)N1CCC(N2CCOCC2)CC1 (centres undefined)	10.3
Cc1n[nH]c(C)c1CCN(C)C(=O)C(c1cccnc1)N1CCOCC1 (centres undefined)	1.239
CCCOCCn1ncc(N2CCCC2)cc1=O	0.2704
CCN(Cc1ccco1)C(=O)NCc1nnc2n1CCC2	-0.2431
Cc1ccccc1C(CC(=O)NCc1nnc(N)s1)c1ccccc1 (centres undefined)	1.078
O=C(NCCNc1cc(N2CCCC2)cnn1)Nc1ccccc1F	106.6
Cc1cccc2c1nc1n2[C@@H](CNC(=O)c2ccccn2)COC1	-9.692
O=C(CN1CCCNC1=O)N1CCCC(c2nccs2)C1 (centres undefined)	-4.052

Structure (SMILES)	Percent Effect [%]
Cn1cc(CN2CCC3(CCC(C(=O)NCC4CC4)C3)CC2)cn1.O=C(O)C(F)(F)F (centres undefined)	38.61
Cc1nc(C2CCCN2C(=O)CCCn2cccn2)no1 (centres undefined)	80.92
Cc1c(C(=O)N2CCCC(n3nnc4cc(F)ccc43)C2)cnn1C (centres undefined)	103.4
O=C(NC1CCCNC1)c1cc(COc2cccc(C(F)(F)F)c2)[nH]n1 (centres undefined)	2.713
Cc1cc(C)n(Cc2ccc(-c3noc(C(=O)NCCCO)n3)cc2)n1	113.7
Cc1cc(C)n(-c2ccnc(N3CCC(C(=O)N4CCCC4)CC3)n2)n1	4.916
C=C1c2ccccc2C(=O)N1CCC(=O)N1CCNC(=O)C1	-10.5
CSc1ccc(C(=O)N2C[C@H]3CC[C@@H]2CN(Cc2cccnc2)C3)cc1	37.83
Cc1cccc(CNC2CC3(CCN(CCO)CC3)c3ccccc32)n1.O=C(O)C(F)(F)F.O=C(O)C(F)(F)F (centres undefined)	121.3
Cc1ccc(C(=O)N2CCC(Oc3ccc(F)cc3F)CC2)c(=O)[nH]1	-17.81
COc1ccc(CC(=O)N2CCC(c3nncn3C)CC2)cc1F	-9.824
CC(C)(C)OC(=O)N1CC(=O)N(CCc2ccccc2)CC(O)C1 (centres undefined)	114.6
CCc1nncn1CCNC(=O)Nc1ccc2c(c1)CCCO2	-5.053
CC(=O)NCCNc1nc(-c2ccccn2)nc2c1c(C)nn2C	-13.51
CS(=O)(=O)N1CCCC(C(=O)Nc2cnn(Cc3ccc(F)cc3)c2)C1 (centres undefined)	99.84
CCC[C@@H]1CN(C(=O)c2ccccc2-c2ncc[nH]2)C[C@H]1N(C)C	29.83
COc1ccccc1-c1nnc([C@H]2CCN(C(C)=O)C2)o1	4.286
Nc1cc(-c2cc(O)cc(C(=O)O)c2)c2cc[nH]c2n1	-2.921
CCCS(=O)(=O)N1CCCC(c2cccc(C(=O)O)c2)C1 (centres undefined)	9.239
CC(=O)c1c(N(C)C)ccnc1C(F)(F)F	-9.795
CCn1nc(CC(C)C)cc1C(=O)N1CCCOC(CN2CCCC2)C1 (centres undefined)	12.35
CC1CN(C)CCN1C(=O)c1ccn(-c2ccccc2)n1 (centres undefined)	92.82
CC(=O)N1CC(=O)N(c2cnn(C)c2)CC12CCN(CC1CC1)C2.O=C(O)C(F)(F)F (centres undefined)	-1.209
Cc1cccc(C(C(=O)NCC2(Cn3nc(C)cc3C)CC2)N(C)C)c1 (centres undefined)	-2.816
COCCN(C)CC1CCCN1S(=O)(=O)Cc1ccccc1F (centres undefined)	4.481

Structure (SMILES)	Percent Effect [%]
Cc1cccc(Nc2c(C#N)c(=O)n(C)c(=O)n2C)c1	-3.383
COc1cccc(OCCN2CC[C@@](O)(C3CCOCC3)[C@H](C)C2)c1	98.26
CC(O)CN1CCC(CNCc2ccc(C#N)cc2)CC1 (centres undefined)	2.816
CCc1nc(C2CCCN2C(=O)CCCOc2cccc(F)c2)no1 (centres undefined)	-10.09
Cc1ncsc1CCCn1ccnc1-c1cc2n(n1)CCCNC2	-0.1089
CN(C)c1nccc(C2CN(c3ccccc3)CCO2)n1 (centres undefined)	99.49
Cc1noc(C(C)C)c1C(=O)N1CCCN(Cc2cscn2)CC1	0.5158
O=C(O)C(F)(F)F.OCCOCc1n[nH]c2c1CN(Cc1ccccn1)C2	-2.311
COCC(=O)N1CCC[C@]2(C(=O)N(C)C)CN(c3ccccn3)C[C@@H]2C1.O=C(O)C(F)(F)F	-6.724
CCn1cnnc1CN(C)c1nccc(C2CCCC2)n1	-5.507
CN(C(=O)CCc1ccsc1)S(C)(=O)=O	-3.197
CCOc1ccc(Cl)c(C(=O)N2CCN(c3ccncc3)CC2)n1	119.1
CN(C(=O)C1CCCCC1)[C@@H]1CCC[C@@H](N2CCOCC2)[C@@H]1O	5.741
CC(C)CC(=O)N1CC(=O)c2sc(NC3CCCCC3)nc2C1	104.9
O=S(=O)(Nc1cnc(N2CCOCC2)nc1)c1ccc(Cl)cc1	-1.506
CS(=O)(=O)N1CCC(NC(=O)COc2ccc3ccccc3c2)CC1	103.7
O=C(c1cc[nH]n1)N1CCCC1c1cncc(CN2CCOCC2)n1 (centres undefined)	91.81
CCOc1ccc(NC(=O)c2cccc(OC)c2OC)cc1	0.2949
Cc1ncc(CN2CCC(CNS(=O)(=O)C3CC3)C2)cn1 (centres undefined)	-9.849
COCCC(=O)N1CCCC1c1csc(Nc2ncccn2)n1 (centres undefined)	107
Cc1cc(C(=O)N[C@H]2CC[C@@]3(CCC(=O)N3CC3CC3)CC2)no1	-41.45
c1cnc(N2CCN(Cc3nnnn3C3CC3)CC2)nc1	-20.27
CCNC(=O)N1CCC(Nc2nccc(NCC)n2)CC1	-9.692
COC(=O)c1ccc(S(=O)(=O)N2CCC(Oc3cccnn3)CC2)cc1	-19.83
O=C(O)C(F)(F)F.O=C(c1ccco1)N1CC[C@@H]2CN(C3CCOCC3)CCO[C@@H]2C1	107.9

Structure (SMILES)	Percent Effect [%]
O=S(=O)(CC1CC1)c1ncc(CN2CCSCC2)n1CC1CCCO1 (centres undefined)	-0.6342
O=C(NCCNc1ccccn1)NCC1CCS(=O)(=O)C1 (centres undefined)	7.118
CCn1c(C)cc(C(=O)N2CCCC(n3nc(C)nc3C)C2)c1C (centres undefined)	-3.865
COc1ccc2c(c1)C(NCCc1c(C)noc1C)CCCO2 (centres undefined)	-2.374
Cc1cnn(CC(C)NCc2cc(=O)n3cc(C)ccc3n2)c1 (centres undefined)	5.917
Cn1nc2c(cc1=O)CN(Cc1nc(C3CC3)no1)CC2	27.59
Cc1cnn(CCC(=O)N2CCN(c3nc(C)cs3)CC2)c1	-7.951
CC(C)(C)c1c[nH]c([C@@H]2COCCN2C2CCCCC2)n1	-16.61
CC(C)c1nc(CN2CCN(C(C)c3nc(C4CC4)no3)CC2)no1 (centres undefined)	0.3475
CC(C)n1cc(CN2CCCN(C(=O)c3ccoc3)CC2)cn1	-9.039
CC(C)=CCN1CCc2onc(-c3ccc(F)c(F)c3)c2C1	-6.636
C[C@H](NS(C)(=O)=O)C(=O)NCc1cc(-c2ccco2)n(CC(F)(F)F)n1	97.84
COCc1nc(CN2CCC3(CCCO3)CCC2=O)no1 (centres undefined)	-11.19
CCOC(C)c1noc(CN2CCN(Cc3ccno3)CC2)n1 (centres undefined)	-9.724
O=C(c1ccc(-n2cncn2)cc1)N1CCN(c2cnccn2)CC1	-5.785
CC(C)(C)c1nc(CNC2CCCN(c3cccnn3)C2)no1 (centres undefined)	-17.48
CN(C)C(=O)c1n[nH]c2c1CN(Cc1ccccn1)CC2.O=C(O)C(F)(F)F	-21.72
CC(=O)N[C@H]1CCN2C(=O)[C@@H](Cc3c[nH]c4ccccc34)NC(=O)[C@H]12	-9.075
O=C(Nc1ccccc1N1CCOC1=O)N1CCSCC1	-8.317
Cc1csc(CCNC(=O)C2CCN(CC(N)=O)CC2)n1	-1.435
O=C(O)C(F)(F)F.O=C(c1ccncc1)N1CCCn2nnc(COCCO)c2C1	26.37
O=C(O)C(F)(F)F.O=C(c1ccoc1)N1CCCC2(CCC(=O)N2Cc2cccnc2)C1 (centres undefined)	-3.168
CC(=O)N1CCCN(C(=O)Cc2ccc3c(c2)OCO3)CC1	1.177
O=C(CCNS(=O)(=O)c1ccc2c(c1)CCCC2)NCc1ccoc1	1.514
